# Assay results as given in the supplement of paper PMC8728848.
# About 410 targets per protein were measured; listed, in parts, are those with the strongest signals and a random draw of the rest.
# How the values were obtained:
# Assay in all cases: glycan array binding signal (z-score within array); higher = stronger binding
# Settings in all cases: glycan notation: IUPAC condensed, linker removed
# [1] = target: Fuc(a1-2)Gal(b1-3)GalNAc(b1-4)[Neu5Ac(a2-3)]Gal(b1-4)Glc
# In short: (§1)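 Glycan array data were curated from 3228 arrays in the Consortium for Functional Glycomics database and kept only where the protein sequence was available. Glycan names were converted to IUPAC-condensed notation, and columns mapping to the same glycan were averaged. The binding signal is a within-array Z-score, averaged across arrays of the same protein sequence at different concentrations or buffers and across linkers. Negative Z-scores can be read as non-binding.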
# Fuc(a1-2)Gal(b1-4)Glc6S = target: Fuc(a1-2)Gal(b1-4)Glc6S
# In short: as §1
# Fuc(a1-2)Gal(b1-4)GlcNAc = target: Fuc(a1-2)Gal(b1-4)GlcNAc
# In short: as §1
# [2] = target: Fuc(a1-2)Gal3S(b1-4)GlcNAc
# In short: as §1
# [3] = target: Fuc(a1-2)[Gal(a1-3)]Gal(b1-3)GlcNAc(b1-3)GalNAc
# In short: as §1
# [4] = target: Fuc(a1-2)[Gal(a1-3)]Gal(b1-3)GlcNAc(b1-6)GalNAc
# In short: as §1
# [5] = target: Fuc(a1-2)[Gal(a1-3)]Gal(b1-4)Glc
# In short: as §1
# [6] = target: Fuc(a1-2)[Gal(a1-3)]Gal(b1-4)GlcNAc(b1-2)Man(a1-3)[Fuc(a1-2)[Gal(a1-3)]Gal(b1-4)GlcNAc(b1-2)Man(a1-6)]Man(b1-4)GlcNAc(b1-4)[Fuc(a1-6)]GlcNAc
# In short: as §1
# [7] = target: Fuc(a1-2)[GalNAc(a1-3)]Gal(b1-3)GlcNAc(b1-3)GalNAc
# In short: as §1
# [8] = target: Fuc(a1-2)[GalNAc(a1-3)]Gal(b1-4)GlcNAc(b1-3)GalNAc
# In short: as §1
# [9] = target: Fuc(a1-2)[GalNAc(a1-3)]Gal(b1-4)GlcNAc(b1-6)GalNAc
# In short: as §1
# [10] = target: Fuc(a1-2)[GalNAc(a1-3)]Gal(b1-4)[Fuc(a1-3)]GlcNAc(b1-3)GalNAc
# In short: as §1
# [11] = target: Fuc(a1-3)[Gal(b1-4)]GlcNAc(b1-3)Gal(b1-3)[Fuc(a1-4)]GlcNAc
# In short: as §1
# [12] = target: Fuc(a1-3)[Gal3S(b1-4)]GlcNAc6S
# In short: as §1
# [13] = target: Fuc(a1-3)[GalNAc(b1-4)]GlcNAc
# In short: as §1
# Gal(a1-4)GlcNAc = target: Gal(a1-4)GlcNAc
# In short: as §1
# Gal(b1-3)Gal = target: Gal(b1-3)Gal
# In short: as §1
# Gal(b1-3)Gal(b1-4)GlcNAc = target: Gal(b1-3)Gal(b1-4)GlcNAc
# In short: as §1
# [14] = target: Gal(b1-3)GalNAc(b1-4)Gal(b1-4)Glc
# In short: as §1
# Gal(b1-3)GlcNAc = target: Gal(b1-3)GlcNAc
# In short: as §1
# [15] = target: Gal(b1-3)GlcNAc(b1-6)Gal(b1-4)GlcNAc
# In short: as §1
# [16] = target: Gal(b1-4)GlcNAc(b1-2)[Gal(b1-4)GlcNAc(b1-4)]Man(a1-3)[Gal(b1-4)GlcNAc(b1-2)Man(a1-6)]Man(b1-4)GlcNAc(b1-4)GlcNAc
# In short: as §1
# [17] = target: Gal(b1-4)GlcNAc(b1-2)[Gal(b1-4)GlcNAc(b1-6)]Man(a1-6)[Gal(b1-4)GlcNAc(b1-2)Man(a1-3)]Man(b1-4)GlcNAc(b1-4)GlcNAc
# In short: as §1
# [18] = target: Gal(b1-4)GlcNAc(b1-3)Gal(b1-4)GlcNAc(b1-3)Gal(b1-4)GlcNAc(b1-3)Gal(b1-4)GlcNAc(b1-3)Gal(b1-4)GlcNAc(b1-2)Man(a1-3)[Gal(b1-4)GlcNAc(b1-3)Gal(b1-4)GlcNAc(b1-3)Gal(b1-4)GlcNAc(b1-3)Gal(b1-4)GlcNAc(b1-3)Gal(b1-4)GlcNAc(b1-2)Man(a1-6)]Man(b1-4)GlcNAc(b1-4)[Fuc(a1-6)]GlcNAc
# In short: as §1
# [19] = target: Gal(b1-4)GlcNAc(b1-3)Gal(b1-4)GlcNAc(b1-3)Gal(b1-4)GlcNAc(b1-3)Gal(b1-4)GlcNAc(b1-3)Gal(b1-4)GlcNAc(b1-2)[Gal(b1-4)GlcNAc(b1-3)Gal(b1-4)GlcNAc(b1-3)Gal(b1-4)GlcNAc(b1-3)Gal(b1-4)GlcNAc(b1-3)Gal(b1-4)GlcNAc(b1-6)]Man(a1-6)[Gal(b1-4)GlcNAc(b1-3)Gal(b1-4)GlcNAc(b1-3)Gal(b1-4)GlcNAc(b1-3)Gal(b1-4)GlcNAc(b1-3)Gal(b1-4)GlcNAc(b1-2)Man(a1-3)]Man(b1-4)GlcNAc(b1-4)[Fuc(a1-6)]GlcNAc
# In short: as §1
# [20] = target: Gal(b1-4)GlcNAc(b1-3)[Fuc(a1-3)GlcNAc(b1-6)]Gal(b1-4)Glc
# In short: as §1
# Gal3S(b1-4)Glc = target: Gal3S(b1-4)Glc
# In short: as §1
# [21] = target: Gal3S(b1-4)[Fuc(a1-3)]Glc6S
# In short: as §1
# Gal4S(b1-4)GlcNAc = target: Gal4S(b1-4)GlcNAc
# In short: as §1
# [22] = target: GalNAc(a1-3)GalNAc(b1-3)Gal(a1-4)Gal(b1-4)GlcNAc
# In short: as §1
# [23] = target: GalNAc(b1-3)Gal(a1-4)Gal(b1-4)GlcNAc(b1-3)Gal(b1-4)Glc
# In short: as §1
# [24] = target: GlcNAc(a1-4)Gal(b1-4)GalNAc
# In short: as §1
# [25] = target: GlcNAc(a1-4)Gal(b1-4)GlcNAc(b1-3)Gal(b1-4)Glc
# In short: as §1
# [26] = target: GlcNAc(b1-2)[GlcNAc(b1-4)]Man(a1-3)[GlcNAc(b1-2)Man(a1-6)]Man(b1-4)GlcNAc(b1-4)GlcNAc
# In short: as §1
# [27] = target: GlcNAc(b1-3)Gal(b1-4)GlcNAc(b1-2)[GlcNAc(b1-3)Gal(b1-4)GlcNAc(b1-6)]Man(a1-6)[GlcNAc(b1-3)Gal(b1-4)GlcNAc(b1-2)Man(a1-3)]Man(b1-4)GlcNAc(b1-4)GlcNAc
# In short: as §1
# [28] = target: GlcNAc(b1-4)Gal(b1-4)GlcNAc
# In short: as §1
# Man(a1-3)[Man(a1-6)]Man = target: Man(a1-3)[Man(a1-6)]Man
# In short: as §1
# [29] = target: Neu5Ac(a2-3)Gal(b1-3)GalNAc(b1-4)[Neu5Ac(a2-8)Neu5Ac(a2-3)]Gal(b1-4)Glc
# In short: as §1
# [30] = target: Neu5Ac(a2-3)Gal(b1-3)GlcNAc(b1-2)Man(a1-3)[Neu5Ac(a2-3)Gal(b1-3)GlcNAc(b1-2)Man(a1-6)]Man(b1-4)GlcNAc(b1-4)GlcNAc
# In short: as §1
# [31] = target: Neu5Ac(a2-3)Gal(b1-3)GlcNAc(b1-3)GalNAc
# In short: as §1
# [32] = target: Neu5Ac(a2-3)Gal(b1-3)[Fuc(a1-4)]GlcNAc
# In short: as §1
# [33] = target: Neu5Ac(a2-3)Gal(b1-3)[GlcNAc(b1-6)]GalNAc
# In short: as §1
# [34] = target: Neu5Ac(a2-3)Gal(b1-3)[Neu5Ac(a2-6)]GalNAc
# In short: as §1
# [35] = target: Neu5Ac(a2-3)Gal(b1-4)GlcNAc(b1-2)Man(a1-3)[Neu5Ac(a2-3)Gal(b1-4)GlcNAc(b1-2)Man(a1-6)]Man(b1-4)GlcNAc(b1-4)[Fuc(a1-6)]GlcNAc
# In short: as §1
# [36] = target: Neu5Ac(a2-3)Gal(b1-4)GlcNAc(b1-2)[Neu5Ac(a2-3)Gal(b1-4)GlcNAc(b1-6)]Man(a1-6)[Neu5Ac(a2-3)Gal(b1-4)GlcNAc(b1-2)Man(a1-3)][GlcNAc(b1-4)]Man(b1-4)GlcNAc(b1-4)GlcNAc
# In short: as §1
# [37] = target: Neu5Ac(a2-3)Gal(b1-4)GlcNAc(b1-3)Gal(b1-4)GlcNAc(b1-3)GalNAc
# In short: as §1
# [38] = target: Neu5Ac(a2-3)Gal(b1-4)[Fuc(a1-3)]GlcNAc(b1-2)Man
# In short: as §1
# [39] = target: Neu5Ac(a2-6)Gal(b1-4)GlcNAc(b1-2)Man(a1-3)[Man(a1-6)]Man(b1-4)GlcNAc(b1-4)GlcNAc
# In short: as §1
# [40] = target: Neu5Ac(a2-6)Gal(b1-4)GlcNAc(b1-2)Man(a1-6)[Man(a1-3)]Man(b1-4)GlcNAc(b1-4)GlcNAc
# In short: as §1
# [41] = target: Neu5Ac(a2-6)Gal(b1-4)GlcNAc(b1-6)[Gal(b1-3)]GalNAc
# In short: as §1
# [42] = target: Neu5Ac(a2-8)Neu5Ac(a2-3)Gal(b1-4)Glc
# In short: as §1
# [43] = target: Neu5Ac(a2-8)Neu5Ac(a2-8)Neu5Ac(a2-3)Gal(b1-4)Glc
# In short: as §1
# Neu5Ac(b2-6)GalNAc = target: Neu5Ac(b2-6)GalNAc
# In short: as §1
# [44] = target: Neu5Gc(a2-8)Neu5Gc(a2-6)Gal(b1-4)GlcNAc
# In short: as §1
binder,measurement,setting,value
Pwp1 (Candida glabrata) (protein) MGSSHHHHHHSSGLVPRGSHMASANPISITNVCQFPDNWARTAGFQATTVRLGLTIASNTYKELLNYPGLFNFATQKATVTQPNFSISGFPFFTGLYGLTVWPINLLVELQGYFVPPESGNYTFTLQGSDDAAILFFANPSTFACGSQNDWPQPREADITVTDTLVPSRTLYLVKGVAYPIRIAYYNGSGDGKLNVSFKDPSGTTHTDWKGYVWQYSNTCSTCTYT,glycan array binding signal (z-score),[1],2.14
same,glycan array binding signal (z-score),Fuc(a1-2)Gal(b1-4)Glc6S,-0.871
same,glycan array binding signal (z-score),Fuc(a1-2)Gal(b1-4)GlcNAc,0.296
same,glycan array binding signal (z-score),[2],0.714
same,glycan array binding signal (z-score),[3],0.778
same,glycan array binding signal (z-score),[4],0.51
same,glycan array binding signal (z-score),[5],-0.087
same,glycan array binding signal (z-score),[6],0.301
same,glycan array binding signal (z-score),[7],2.44
same,glycan array binding signal (z-score),[8],2.36
same,glycan array binding signal (z-score),[9],0.906
same,glycan array binding signal (z-score),[10],-0.825
same,glycan array binding signal (z-score),[11],3.12
same,glycan array binding signal (z-score),[12],1.94
same,glycan array binding signal (z-score),[13],-1.67
same,glycan array binding signal (z-score),Gal(a1-4)GlcNAc,0.974
same,glycan array binding signal (z-score),Gal(b1-3)Gal,0.861
same,glycan array binding signal (z-score),Gal(b1-3)Gal(b1-4)GlcNAc,-0.314
same,glycan array binding signal (z-score),[14],1.92
same,glycan array binding signal (z-score),Gal(b1-3)GlcNAc,0.448
same,glycan array binding signal (z-score),[15],-1.46
same,glycan array binding signal (z-score),[16],-0.345
same,glycan array binding signal (z-score),[17],0.454
same,glycan array binding signal (z-score),[18],-0.637
same,glycan array binding signal (z-score),[19],-3.11
same,glycan array binding signal (z-score),[20],-1
same,glycan array binding signal (z-score),Gal3S(b1-4)Glc,0.803
same,glycan array binding signal (z-score),[21],-0.627
same,glycan array binding signal (z-score),Gal4S(b1-4)GlcNAc,0.267
same,glycan array binding signal (z-score),[22],-0.037
same,glycan array binding signal (z-score),[23],1.77
same,glycan array binding signal (z-score),[24],-1.74
same,glycan array binding signal (z-score),[25],1.72
same,glycan array binding signal (z-score),[26],0.374
same,glycan array binding signal (z-score),[27],0.839
same,glycan array binding signal (z-score),[28],-2.23
same,glycan array binding signal (z-score),Man(a1-3)[Man(a1-6)]Man,-1.51
same,glycan array binding signal (z-score),[29],0.23
same,glycan array binding signal (z-score),[30],1.89
same,glycan array binding signal (z-score),[31],0.585
same,glycan array binding signal (z-score),[32],-1.74
same,glycan array binding signal (z-score),[33],3.78
same,glycan array binding signal (z-score),[34],0.612
same,glycan array binding signal (z-score),[35],0.747
same,glycan array binding signal (z-score),[36],2.29
same,glycan array binding signal (z-score),[37],0.411
same,glycan array binding signal (z-score),[38],-1.41
same,glycan array binding signal (z-score),[39],-0.785
same,glycan array binding signal (z-score),[40],0.335
same,glycan array binding signal (z-score),[41],-1.62
same,glycan array binding signal (z-score),[42],0.642
same,glycan array binding signal (z-score),[43],-0.355
same,glycan array binding signal (z-score),Neu5Ac(b2-6)GalNAc,1.13
same,glycan array binding signal (z-score),[44],1.17
